# Data reported in the supplement of paper PMC6555819.
# What was measured:
# Experiment in all cases: PBM binding z-score (relative to random genomic background probes); higher = stronger binding; sequences stand for … in GC…GCGATTGACAGCGTAGAATGAAGG
# [1] = test system: PPARg:RXRa DBDmut IVT, anti-RXR (DBD mutation: RXRa K156A/R161A, NR concentration 270 nM, RXRa partner concentration 90 nM)
# Summary of the method: (§1)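 Binding z-scores were set against random background probes. The data came from custom Agilent 4×180K protein-binding microarrays carrying double-stranded probes with 34-nt variable regions, incubated 1 h with ligand-free nuclear receptor dimers. Partner-specific antibodies detected binding, and scanned fluorescence was regression-normalized.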
# [2] = test system: PPARg:RXRa IVT, anti-PPARg (NR concentration 270 nM, RXRa partner concentration 90 nM)
# Summary of the method: as §1
# [3] = test system: PPARg homodimer (NR concentration 180 nM)
# Summary of the method: as §1
# [4] = test system: PXR:RXRa (NR concentration 270 nM, RXRa partner concentration 90 nM)
# Summary of the method: as §1
# [5] = test system: PXR homodimer (NR concentration 270 nM)
# Summary of the method: as §1
# [6] = test system: RARa:RXR (NR concentration 270 nM, RXRa partner concentration 90 nM)
# Summary of the method: as §1
# [7] = test system: RARa homodimer (NR concentration 270 nM)
# Summary of the method: as §1
# [8] = test system: RARb:RXRa (NR concentration 270 nM, RXRa partner concentration 90 nM)
# Summary of the method: as §1
# [9] = test system: RARb homodimer (NR concentration 270 nM)
# Summary of the method: as §1
# [10] = test system: RARg:RXRa (NR concentration 270 nM, RXRa partner concentration 90 nM)
# Summary of the method: as §1
# [11] = test system: RARg homodimer (NR concentration 270 nM)
# Summary of the method: as §1
# [12] = test system: RXRa DBDmut IVT, anti-RXR (DBD mutation: RXRa K156A/R161A, NR concentration 90 nM)
# Summary of the method: as §1
# [13] = test system: RXRa homodimer (NR concentration 180 nM)
# Summary of the method: as §1
# [14] = test system: THRa:RXRa (NR concentration 90 nM, RXRa partner concentration 90 nM)
# Summary of the method: as §1
# [15] = test system: THRa homodimer (NR concentration 90 nM)
# Summary of the method: as §1
# [16] = test system: VDR homodimer (NR concentration 270 nM)
# Summary of the method: as §1
Sequence,PBM binding z-score [1],PBM binding z-score [2],PBM binding z-score [3],PBM binding z-score [4],PBM binding z-score [5],PBM binding z-score [6],PBM binding z-score [7],PBM binding z-score [8],PBM binding z-score [9],PBM binding z-score [10],PBM binding z-score [11],PBM binding z-score [12],PBM binding z-score [13],PBM binding z-score [14],PBM binding z-score [15],PBM binding z-score [16]
CTATGTCGGTTAAGGGGGTCATTCAGTTTGAAAG,4.49,5.96,6.84,5.84,8.33,5.76,4.21,3.57,4.04,4.91,4.15,2.98,5.04,3.9,3.17,6.54
TCGAGTAGGTTACGGGGGCTTTCAGGGATGAAGA,4.35,4.61,0.803,1.87,0.25,1.99,-0.0109,1.69,1.29,1.96,1.19,1.17,1.69,2.43,0.921,0.544
CGATGTAGGTTAAGGGGGTCATTCAGTTTGAAAG,7.27,7.49,5.88,6.1,13.5,6.18,4.27,3.65,3.87,5.19,4.02,2.93,5.85,3.81,2.8,6.65
TCTAGTAGGTTACGGGGGCATTCAGGGATGAAGA,6.73,7,2.93,3.79,2.71,3.63,1.37,3.21,2.73,3.98,3.21,2.95,3.28,4.01,2.2,3.82
TAGAGTAGGTTACGGGGGCATTCAGGGATGAAGA,5.84,6.92,2.22,3.17,2.11,3.35,1.56,2.85,2.5,3.43,2.77,2.08,3.21,3.99,1.75,3.81
CCGAGTAGGTTACGAGGGGGCATTGAGTGCGAAT,4.78,4.42,1.95,5.05,8.74,2.91,0.485,2.02,1.96,3.29,2.3,1.46,2.21,3.98,0.378,3.76
CCGTGTAGGTTACGAGGGGGCATTCAGTGCGAAT,3.52,4.85,2.84,5.31,7.2,3.23,1.33,2.47,2.58,3.76,3.23,1.74,2.46,4.03,1.23,3.94
TCGAGTAGGTTACAGGGGCATTCAGGGATGAAGA,3.72,4.1,0.898,1.17,0.587,1.5,0.487,1.59,1.64,1.1,0.679,0.69,1.29,2.65,0.735,1.42
